# Reference: PubChem BioAssay AID624168 (Sanford-Burnham Center for Chemical Genomics, 2012)
# Several values for one entry are separate records, joined by “and”; a condition that tells them apart may be missing. Equal values may be shown once. Hit rate of the full screen: of about 360,000 compounds, about 800 (0.22%) were called active.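 The calls were made as follows: active = activation of at least 8% versus controls, or a plate z-score of at least 8; inactive = the rest.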 This excerpt belongs to a sample that is enriched for actives.
# Test: activators of alpha-DG glycosylation, primary screen, uHTS, Pro5-aDG cells, AlphaScreen (AID 624168);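 also: Pro5 are CHO cells carrying HIG-tagged alpha-DG that lacks glycosylation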
# Settings: alpha-DG glycosylation AlphaScreen (IIH6), at 10 µM, active compounds read high, 0% Pro5, 100% B10-LARGE cell signal
row,Compound,activation
1,O=C(Nc1cccc(Br)c1)C1CC(=O)N(C2CCCC2)C1 (centres undefined),0% (inactive)
2,COCCN(C(=O)C(C)C)c1nnc(-c2ccc(C(C)(C)C)cc2)s1,0.5% (inactive)
3,CC[C@]12c3[nH]c4cc(CCC(=O)N(C)C)ccc4c3CCN1C(=O)[C@@H](CC(=O)NCC13CC4CC(CC(C4)C1)C3)C[C@@H]2C(=O)N1CCN(C(=O)C2CC2)CC1,-0.1% (inactive)
4,COc1ccc(CCNC(=O)c2ccc(CS(=O)(=O)c3ccc(Br)cc3)o2)cc1OC,-0.2% (inactive)
5,CCOCCCNC(=O)C1(O)c2cc(Br)ccc2NC(=O)N1c1ccc(C)c(C)c1 (centres undefined),-0.2% (inactive)
6,COc1ccc(-c2oc(/N=C/N3CCCC3)c(C#N)c2-c2ccc(OC)cc2)cc1,0.1% (inactive)
7,Cc1ccsc1C(=O)NCCc1ccco1,-0.1% (inactive)
8,COc1cc(OC)cc(C(=O)NC(=S)N2CCN(c3ccc(C(F)(F)F)cc3[N+](=O)[O-])CC2)c1,0.3% (inactive)
9,CCCS(=O)(=O)N1CCC(CCOc2ccccc2)(C(=O)OCC)CC1,-0.1% (inactive)
10,O=C(CNCc1ccc(F)cc1)Nc1ccccc1-c1ccccc1,0.6% (inactive)
11,CCOc1ccc(C(=O)Nc2c3c(nn2-c2ccccc2)CS(=O)(=O)C3)cc1,0.3% (inactive)
12,COCCNC(=O)C(OC(=O)c1cccs1)c1ccc(F)cc1 (centres undefined),-0.1% (inactive)
13,COc1cccc(-c2nnc(NC(=O)c3ccc(S(=O)(=O)N(CC(C)C)CC(C)C)cc3)o2)c1,6.1% (active)
14,OC(CN=c1sc2ccccc2n1CC(O)COc1ccccc1)COc1ccccc1 (centres undefined),0.6% (inactive)
15,Clc1ccc(-c2cc(C3CCNCC3)[nH]n2)c(Cl)c1,11.1% (active)
16,OC[C@@H]1CN(Cc2ccc(-c3ccccc3)cc2)C[C@H](n2cnc3c(NC4CCCC4)ncnc32)O1,7.5% (active)
17,COc1ccc(NC(=O)CSc2nnc(C3CC3)n2C)cc1S(=O)(=O)N1CCCCC1,-0.1% (inactive)
18,O=C(N1CCCCC1)N1CCN(C(=O)N2CCCCC2)CC1,-0.2% (inactive)
19,COc1ccc(Cl)cc1NC(=O)NCC1CCN(Cc2ccccc2F)CC1,1% (inactive)
20,Cc1c(CCOC(=O)CC23CC4CC(CC(C)(C4)C2)C3)sc[n+]1Cc1ccc([N+](=O)[O-])cc1,0.1% (inactive) and -0.2% (inactive)
21,Cc1ccc(NC(=O)c2ccc(Oc3ncccn3)cc2)cc1,5.5% (active)
22,COc1ccc(C)cc1NC(=O)CN(C)S(=O)(=O)c1ccc2c(c1)n(C)c(=O)c(=O)n2C,-0.2% (inactive)
23,CC1=C(C(=O)NC2CC(C)(C)Cc3c2cnn3-c2ccc(C)cc2)OCCO1 (centres undefined),0.4% (inactive)
24,COc1cc(-c2nnc(NC(=O)CS(=O)(=O)c3ccc(Cl)cc3)o2)cc(OC)c1OC,0.5% (inactive)
25,COc1ccc(OCc2cc(C(=O)N3CCCC3)no2)c2ccccc12,0.3% (inactive)
26,CC(C)Nc1ncnc2c1ncn2[C@H]1CN(Cc2ccncc2)C[C@@H](CO)O1,0.2% (inactive)

row,Compound,activation
1,Cc1ccc(NS(=O)(=O)c2ccc(F)cc2)nc1,-0.2% (inactive)
2,CC(Sc1nnc(-c2ccccc2F)n1C1CC1)C(N)=O (centres undefined),0.1% (inactive)
3,CC(NC(=O)c1cccc(S(=O)(=O)N2CCc3ccccc3C2)c1)c1ccco1 (centres undefined),0.1% (inactive)
4,C[C@H](CO)N1C[C@H](C)[C@H](CN(C)C(=O)Nc2ccc(C(F)(F)F)cc2)Oc2c(NC(=O)c3ccncc3)cccc2C1=O,-0.2% (inactive)
5,CCNC(=O)NC(=O)C(C)OC(=O)c1cc(S(=O)(=O)N2CCCCCC2)ccc1OC (centres undefined),0% (inactive)
6,O=S(=O)(Nc1ccc(OC(F)(F)F)cc1)c1cccc2nonc12,-0.1% (inactive)
7,CCCCN(CC)CCCNC(=O)c1ccc(CSc2nc3ccncc3[nH]2)cc1,-0.1% (inactive)
8,CCOC(=O)c1ccc(NC(=O)CCn2c(=O)oc3ccccc32)cc1,0% (inactive)
9,O=C(NCC(=O)N(Cc1cccs1)C(C(=O)NC1CCCCC1)c1ccco1)c1cccs1 (centres undefined),0.5% (inactive)
10,Cc1ccc(NS(=O)(=O)c2c(C)[nH]c(C)c2C(=O)N2CCCCC2)c(C)c1,-0.1% (inactive)
11,OC(CN1C2=NCCCN2c2ccccc21)c1ccc(Br)cc1 (centres undefined),0.6% (inactive)
12,Clc1cc(NC2CCCCC2)ncn1,0.2% (inactive)
13,O=C(Nc1nncs1)c1cccc(S(=O)(=O)N2CCCCC2)c1,-0.2% (inactive)
14,CC1=CCC2C(=O)N(c3cccc(C(=O)NC(C)c4ccccc4)c3)C(=O)C2C1 (centres undefined),0% (inactive)
15,CC(C)c1cc(Cn2c3ccccc3c(=O)n2C(C)Cn2cc(C3CC3)nn2)on1 (centres undefined),6.8% (active)
16,CCCn1c(=N)n(CC(=O)c2ccc(Cl)c(Cl)c2)c2ccccc21,9.7% (active)
17,CCN(CC)CC1(O)CCN(C(=O)c2ccc(Cl)c(Cl)c2)CC1,-0.1% (inactive)
18,CNC1(c2nnnn2-c2c(C)cccc2C)CCOC(C)(C)C1 (centres undefined),0.1% (inactive)
19,Cc1cc(C)c(S(=O)(=O)n2cc(C(C)C(N)C(=O)O)c3ccccc32)c(C)c1 (centres undefined),-0.2% (inactive)
20,N#Cc1cnn2cc(CCN3CCOCC3)c(-c3ccc(F)cc3)nc12,-0.1% (inactive)
21,O=C(CCNS(=O)(=O)c1ccc(Br)s1)NCc1ccccc1Cl,0.5% (inactive)
22,CCn1cc(CN2CCC(C(=O)Nc3cccc(-c4cccc(Cl)c4)c3)CC2)cn1,3.4% (inactive)
23,Cc1cccn2c(=O)nc(SCC(=O)NCc3ccccc3Cl)nc12,0.1% (inactive)
24,O=c1ccc2cc(S(=O)(=O)N3CCN(c4ccccc4)CC3)ccc2o1,8.4% (active)
25,CCc1cccc(C)c1NC(=O)COC(=O)CC1CCCC1,0.2% (inactive)
26,CC(=O)Oc1cccc(N2C(=O)CC(Nc3ccc(N4CCOCC4)cc3)C2=O)c1 (centres undefined),0.6% (inactive)

row,Compound,activation
1,O=C(CN1CCN(Cc2ccccc2)CC1)Nc1ccc(F)c(F)c1,-0.1% (inactive)
2,CCN(CC(=O)NCc1ccc(Cl)cc1)C(=O)CSc1ccccc1,0% (inactive)
3,O=C1CC(Cc2ccccc2)C(=O)N1c1ccc(Cl)cn1 (centres undefined),-0.3% (inactive)
4,CC(=O)N1CSCC1C(=O)O (centres undefined),0.1% (inactive)
5,Cc1ccc(F)c(S(=O)(=O)NC(=O)C2(C)CCN2C(=O)c2ccco2)c1 (centres undefined),-0.2% (inactive)
6,COCc1c(C(=O)OCC(=O)Nc2ccc(OC(F)F)cc2)oc2ccccc12,0.1% (inactive)
7,Cc1cccc(CN2CCC(CNC(=O)Nc3ccc(F)c(Cl)c3)CC2)c1,5.2% (active)
8,CC(C)c1cccc(C(C)C)c1Nc1cn[nH]c1,0.6% (inactive)
9,CCCCN(CC)C(=O)C1CCCN(S(=O)(=O)c2cccc3nsnc23)C1 (centres undefined),-0.1% (inactive)
10,CN1CCCc2cc(C#N)c(=O)[nH]c21,0% (inactive)
11,O=C(NCCN1CCOCC1)Nc1cccc(Cl)c1,-0.1% (inactive)
12,Cc1ccccc1OCc1nnc(SCC(=O)N2c3ccccc3Sc3ccc(Cl)cc32)o1,0.3% (inactive)
13,CN(O)C(=S)c1ccccc1,-0.2% (inactive)
14,CCc1ccccc1S(=O)(=O)Cc1ccc(C(=O)NCCc2ccccc2)o1,13% (active)
15,CCOC(=O)N1CCN(S(=O)(=O)c2ccc(C(=O)Nc3ccc(F)cc3F)cc2)CC1,-0.1% (inactive)
16,O=C(CCSCCc1ccccn1)Nc1nccs1,-0.1% (inactive)
17,CCCOc1ccc(C2NC(=O)NC(c3ccccc3)=C2C(C)=O)cc1OCC (centres undefined),-0.1% (inactive)
18,CCOc1ccc(OCC(=O)Nc2c3c(nn2C(C)(C)C)CS(=O)(=O)C3)cc1,7.3% (active)
19,Clc1ccc(-c2cc(-c3ccccn3)on2)c(Cl)c1,0.1% (inactive)
20,O=C(Cc1ccc(S(=O)(=O)N2CCOCC2)s1)N1CCN(c2ccc(C(F)(F)F)cc2[N+](=O)[O-])CC1,0.7% (inactive)
21,O=C(NC(c1ccc(-c2ccccc2)cc1)c1cnccn1)C1CCN(CCOc2ccc(Cl)cc2Cl)CC1 (centres undefined),7.1% (active)
22,COC(=O)c1ccc(C(=O)NC2CC(C)(C)Cc3c2cnn3-c2ccc(F)cc2)nc1 (centres undefined),0% (inactive)
23,O=S(=O)(c1ccc2ccccc2c1)N1CCN(S(=O)(=O)N2CCOCC2)CC1,0.1% (inactive)
24,CNC(=O)COc1ccc(S(=O)(=O)Nc2ccccc2)cc1,0.1% (inactive)
25,c1ccc2cc3c(NCCN4CCOCC4)ccnc3cc2c1,9% (active)
26,NC(=O)COC(=O)c1cc(S(=O)(=O)N2CCN(c3ccccc3)CC2)ccc1Cl,-1.4% (inactive)

row,Compound,activation
1,COc1ccccc1N1CCN(C(=O)c2cc(=O)c3cc(C)cc(C)c3o2)CC1,-0.2% (inactive)
2,CC(C)Oc1cc(F)ccc1-c1cc(C(=O)Nc2ccc(F)cc2)[nH]n1,0% (inactive)
3,COc1cc(C(=O)NCCOC(=O)c2cccc(N(C)C)c2)cc(OC)c1OC,0% (inactive)
4,COc1ccc(C23NCCN2C(=O)c2ccccc23)cc1 (centres undefined),-0.1% (inactive)
5,CCOC(=O)c1ccc(NC(=O)CS(=O)(=O)c2cn(CC)c3ccccc23)cc1,-0.1% (inactive)
6,COc1ccccc1C1SCCN1C(=O)c1ccc([N+](=O)[O-])cc1 (centres undefined),6.9% (active)
7,COc1ccccc1OCC(=O)Nc1c2c(nn1-c1ccc(F)cc1)CS(=O)(=O)C2,-0.1% (inactive)
8,CC(=O)Oc1cccc(N2C(=O)C3CC=C(Cl)CC3C2=O)c1 (centres undefined),2.9% (active)
9,Cc1ccc(NC(=O)c2sccc2C)cc1[N+](=O)[O-],0% (inactive)
10,Cc1ccc(C)c(C(=O)N2CCC(n3nccc3NC(=O)C3CC3)CC2)c1,0.3% (inactive)
11,OC[C@@H]1CN(C2CCCC2)C[C@H](n2cnc3c(NC4CCC4)ncnc32)O1,0.3% (inactive)
12,O=C(Cn1c(=O)sc2ccccc21)Nc1ccc2c(c1)OCCO2,0.4% (inactive)
13,C=CCOc1cccc(CNn2cn[nH]c2=S)c1,0% (inactive)
14,Cc1ccc(OCc2nnc(SC3CCc4ccccc4C3=O)n2C)cc1 (centres undefined),0% (inactive)
15,Cc1cccc(OCC(O)CN2CCN(S(=O)(=O)c3ccc(C)cc3C)CC2)c1 (centres undefined),0.1% (inactive)
16,O=C(NCc1cccnc1)c1ccc(CS(=O)(=O)c2ccc(Br)cc2)o1,-0.2% (inactive)
17,O=C(Oc1ccccc1C(=S)N1CCCCC1)c1cc([N+](=O)[O-])cc([N+](=O)[O-])c1,-0.2% (inactive)
18,Cc1cc(=O)oc(C)c1C(=O)NC1CC(C)(C)NC(C)(C)C1,-0.1% (inactive)
19,COc1cccc(CN(C)CC(O)COC(c2ccccc2)c2ccccc2C)c1 (centres undefined),0.1% (inactive)
20,COc1cccc(CN(C)CC2CCCN(CCc3ccc(Cl)cc3)C2)c1OC (centres undefined),0% (inactive)
21,Cc1[nH][nH]c(=O)c1C(c1ccc(-c2ccc(Cl)cc2)o1)c1c(C)[nH][nH]c1=O,0% (inactive)
22,OC(COc1ccc(F)cc1Cl)CN1CCc2ccccc2C1 (centres undefined),0.1% (inactive)
23,Nc1scc[n+]1Cc1cccc2cccnc12,1.9% (active)
24,CN1CCN(S(=O)(=O)c2cccc(C(=O)Nc3sccc3C#N)c2)CC1,8.2% (active)
25,CC(NC(=O)COC(=O)Cn1cc(C(F)(F)F)ccc1=O)c1ccccc1 (centres undefined),-0.1% (inactive)
26,CN(C)N1C(N)=C(C#N)C(c2ccc(Br)cc2)C2=C1CCCC2=O (centres undefined),0% (inactive)
